{
  "source": "PubChem BioAssay (Tox21)",
  "note": "Results filed as inconclusive are left out. Calls of active or inactive are those of the source. Calls come from the whole dose curve; as a rule, active = well fitted activation curve with a large enough effect in the signal ratio in the repeat runs (not every such curve was filed as active); inconclusive = weak or mixed curves; inactive = flat fitted curve, though single readings scatter; the % refers to the signal ratio.",
  "data": [
    {"assay": "qHTS assay to identify small molecule agonists of the hypoxia (HIF-1) signaling pathway (AID 1224846)", "settings": "HRE-bla ME-180 cells, beta-lactamase ratio, 17 h; series mostly up to 76.8 µM", "how_it_was_run": "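In ME-180 cells bearing an HRE-bla construct, 17 h treatment with DMSO-dissolved compounds at 37C was followed by CCF4-AM loading to quantify reporter induction.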", "values": [
      {"compound": "CNC(=O)Oc1ccccc1OC(C)C", "outcome": "inactive"},
      {"compound": "CN(N=O)c1ccccc1", "outcome": "inactive"},
      {"compound": "C1CN2CCN1CC2", "outcome": "inactive"},
      {"compound": "CCCN(CCC)c1c([N+](=O)[O-])cc(C(F)(F)F)cc1[N+](=O)[O-]", "outcome": "inactive"},
      {"compound": "CC(C)C#N", "outcome": "inactive"},
      {"compound": "BrCCBr", "outcome": "inactive"},
      {"compound": "C=CCO", "outcome": "inactive"},
      {"compound": "O=[N+]([O-])c1ccc(Oc2ccc(Cl)cc2Cl)cc1", "outcome": "inactive"},
      {"compound": "CON(C)C(=O)Nc1ccc(Cl)c(Cl)c1", "outcome": "inactive"},
      {"compound": "C1CC2OC2CC1C1CO1", "note": "(centres undefined)", "outcome": "inactive"},
      {"compound": "c1ccc(OP(Oc2ccccc2)Oc2ccccc2)cc1", "outcome": "inactive"},
      {"compound": "CC(C)(C)OOC(C)(C)C", "outcome": "inactive"},
      {"compound": "CCCN(CCC)N=O", "outcome": "inactive"},
      {"compound": "C[C@]12CC[C@H]3[C@@H](CC[C@@]45O[C@@H]4C(O)=C(C#N)C[C@]35C)[C@@H]1CC[C@@H]2O", "outcome": "inactive"},
      {"compound": "O=NN1CCCCCCC1", "outcome": "inactive"},
      {"compound": "CCOC(=O)c1ccccc1C(=O)OCC", "outcome": "inactive"},
      {"compound": "c1cc2c3c(cccc3c1)CC2", "outcome": "inactive"},
      {"compound": "O=c1n(Cl)c(=O)n(Cl)c(=O)n1Cl", "outcome": "inactive"},
      {"compound": "CCC(C)(CC)c1cc(NC(=O)c2c(OC)cccc2OC)on1", "outcome": "inactive"},
      {"compound": "Cc1ccc(N)cc1Cl", "outcome": "inactive"},
      {"compound": "Nc1ccccc1C(=O)O", "outcome": "inactive"},
      {"compound": "COC(=O)c1ccccc1N", "outcome": "inactive"},
      {"compound": "ClCc1cccnc1", "outcome": "inactive"},
      {"compound": "COC(=O)NC(=S)Nc1ccccc1NC(=S)NC(=O)OC", "outcome": "inactive"},
      {"compound": "COC(=O)NS(=O)(=O)c1ccc(N)cc1", "outcome": "inactive"},
      {"compound": "CCC[CH2][Sn]([Cl])([Cl])[Cl]", "outcome": "inactive"},
      {"compound": "Cc1cc(Cl)ccc1O", "outcome": "inactive"},
      {"compound": "NCC(O)c1ccc(O)cc1", "note": "(centres undefined)", "outcome": "inactive"},
      {"compound": "CN1C(=O)CN=C(c2ccccc2)c2cc(Cl)ccc21", "outcome": "inactive"},
      {"compound": "CCc1cccc(C)c1N(C(=O)CCl)C(C)COC", "note": "(centres undefined)", "outcome": "inactive"},
      {"compound": "Cn1cc(-c2ccccc2)c(=O)c(-c2cccc(C(F)(F)F)c2)c1", "outcome": "inactive"},
      {"compound": "CN=C=S", "outcome": "inactive"},
      {"compound": "CCCCOC(=O)c1ccccc1C(=O)OCCCC", "outcome": "inactive"},
      {"compound": "CC(=O)C=C(C)C", "outcome": "inactive"}
    ]}
  ]
}
